# According to the supplement of paper PMC11417369:
# ± gives the standard deviation of the averaged measurements. Whole data set: some 25,000 sequences, median “ln(normalized median fluorescence intensity)” near 10, cut for the highest 2% near 12. The list comes from a sample in which the highest values are over-represented; it also holds similar and randomly drawn sequences.
# Test system: PfAP2-G AP2 domain (GST-tagged)
# Test: gcPBM binding intensity (ln(normalized median fluorescence intensity)); higher = stronger DNA binding
# Summary of the method: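 The binding buffer was 1× PBS containing 1% milk, 0.2 mg/ml BSA, 0.5% salmon testes DNA and 0.03% Triton X-100. In it, GST-tagged P. falciparum DNA-binding domains expressed in E. coli were applied for 1 h to an Agilent 4 × 180k array of primer-extended double-stranded 36-bp intergenic genomic probes plus negative controls. Binding intensity, read with Alexa488 anti-GST antibody and a 488 nm scan, is the highest Masliner-normalised natural-log median intensity across replicate spots of either probe orientation.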
row,Sequence,gcPBM binding intensity (ln)
1,GAATAAATAAGATACGTACACACATATACAAAATAT [CACACA_site3660],11.7 ± 1.1
2,TTTACATTTTAGGAAGTGCATATAATAAATACTATC,10.1 ± 0.2
3,TTAGTATATTTTTCCTGTACGTACTCAGATACAAAT [XGTACX_site7397],11.7 ± 0.91
4,AAATGTAATATAAATAGTACATATTAAATAAAATTA [XGTACX_site6917],11.1 ± 0.88
5,AGGCACAAAATTAAATGTACATATATATATATATAT [XGTACX_site3323],11 ± 0.6
6,TTTTTTAATAAATGGTGTACATATTTTTTTTATACT [XGTACX_site8584],11.8 ± 0.87
7,TATATAAACCCACCTACACACACAACGTAAATGCAT [CACACA_site8702],10.2 ± 0.14
8,AAATATATATTCAAAAGTACACAATTTGTTAATAAT [XGTACX_site8917],11.4 ± 0.82
9,TAAACATTCTTATATAGTACCCATATTAAAATATAC [XGTACX_site8014],10.8 ± 0.58
10,TAAAATATTACGTGTACACATAAATAAAAATAAAAA [CACACA_site5066],11.8 ± 0.92
11,TTGTAGATATTTATATGTACGAATTTATAAATATAG [XGTACX_site3611],11.1 ± 0.76
12,AATGTTAAAAATGAAAGTACATGGAATTTATTATTT [XGTACX_site4095],11 ± 0.56
13,ATATATATATATATATGTACTTAATATTTCTTATTT [XGTACX_site6206],11 ± 0.76
14,AAAAAAAATATATAAACACACATATTTATATACTCA [CACACA_site4984],9.665 ± 0.092
15,AAAAGTATAATAAATTGTACTAACAAATATTTATGT [XGTACX_site7721],10.9 ± 0.56
16,AAAAAAAATTTTATCTGTACACATTTTTTTCTTTTT [XGTACX_site4229],11.6 ± 0.74
17,CCAATGAGGATATATACACACATACATTAAAAAAAT [CACACA_site5090],10 ± 0.17
18,GTATATTTCTTTAAATGTACACATTTTTTTAAAGAG [XGTACX_site1225],11.4 ± 0.98
19,AAAAAAAAAAAAAAAAGTACATATGCTCAAGAGATG [XGTACX_site3783],11.5 ± 0.82
20,AAATTATATATGATGTGTACATAAATATATACACAT [XGTACX_site8761],11.4 ± 0.83
21,TAAATATAAGTGTACATACACACTTTACAATCTCAT [CACACA_site3006],11.3 ± 0.72
22,AAAAAAAAAAAAAAAAGTACACAAATAGATTTATAT [XGTACX_site3727],11.6 ± 0.88

row,Sequence,gcPBM binding intensity (ln)
1,TTATATGTTTTGTGTACACAATTTATTAAATTAATA [CACACA_site5645],11.7 ± 0.88
2,TAAAATTTTTGTTTTTGTACGAAACATCAATTTTAC [XGTACX_site4963],10.7 ± 0.34
3,ATCATATGTATGGTGGTGCATTATGCATGAATTTTA [GTGCAC_site9798],10.1 ± 0.18
4,GCAAATGTGAAAACGTGTACACATTTTATTTAATTT [XGTACX_site8000],11.7 ± 1
5,ATTTTTTAAATGAGGCGTACACAAAAATATAATTAC [XGTACX_site7087],11.7 ± 1.1
6,CTATTAATGTACTCTACACACATATAAGAGGACATT [CACACA_site471],11.6 ± 0.86
7,AAGGTATAATATATTTGTACATATACATTTTTGAAT [XGTACX_site6493],10.9 ± 0.61
8,TAAAATAATACAAAATGTACAAAATTTACAAAATGT [XGTACX_site3541],10.5 ± 0.28
9,AGTCTGAATAAAATTACACACATATACAGATATATA [CACACA_site5054],9.8 ± 0.014
10,ATACATACATATATATGTACTTATATTTTACACATT [XGTACX_site1688],11.2 ± 0.75
11,TAAAAGGATGCATATACACACATATAGATTTATATA [CACACA_site7336],9.915 ± 0.035
12,TTCCATGTAGGACATGCATGCAGTTTTTAAAATATT [TGCATGCA_site481],11 ± 0.69
13,ATACATTCTAATACGTGTACATATATATATATATAT [XGTACX_site1881],11.4 ± 0.81
14,AATCATTTATGGAAAGCATGCTAAATTAGAGTATAC [TGCATGCA_site172],10.03 ± 0.064
15,TTTTTATTTTTGTAGTGTACTTTATTTTTTTTGTTT [XGTACX_site8887],11.6 ± 0.91
16,ACACAAAAATAAAAATGTACAAATTAAAAAAAATGA [XGTACX_site2083],10.8 ± 0.42
17,CGTTAAAGGGAATGTATACACACGTTTCTCTATGTT [CACACA_site1198],10.2 ± 0.16
18,TTGTTAATATGATAAAAGAGGAATATTCTCTTCCTA [GTGCAC_negctrl_site659],9.48 ± 0.14
19,ATATAAGAACAAAATTGTACATAAATATTTATATAA [XGTACX_site7404],10.8 ± 0.54
20,TATATATAAGCGTGTACACATTCTGAGTGTTGTATA [CACACA_site4502],11.7 ± 1.1
21,CTTTTGCCCAAAAAGGTACACACCACAAAGTACATA [CACACA_site8169],11.9 ± 1.2
22,GTTATAAAATATGGCACACAAAATGTAAGTAAATGA [CACACA_site1458],10.5 ± 0.2
